For 4 compounds, composite z-score and z-score results are on record in PubChem BioAssay.

For experiment [1], the system named is Wnt5a (protein binding on small-molecule microarray). As to the kind of experiment: small molecules binding Wnt5a protein – biophysical, small-molecule microarray, 635/667 nm fluorescence, primary screen (AID 1142).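 Also: fluorescence read at 667 nm with signal to noise per printed feature.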 To be noted: 635 nm fluorescence, higher = more signal.
Experiment [2] is described as follows: ATP-based viability of Huh7 replicon cells – cell-based, CellTiter-Glo luminescence, basal, 48 h, cytotoxicity control for HCV replication inhibitor project, primary screen (AID 1143).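 Also: Huh7 hepatoma cells carrying a hepatitis C replication reporter with no stimulus; test concentration not given here.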 As to conditions: higher = more signal, called active from +8 up or from −8 down. (In general: Replicon systems follow genome replication, usually without infectious particles.)

A short description of experiment [3]: basal CRE-LacZ reporter activity in PC12 – cell-based, unstimulated, primary screen (AID 1145). To be noted: no forskolin, luminescence, 4.5 h, higher = more signal, called active from +8 up or from −8 down.
The nature of experiment [4]: forskolin-driven CRE-LacZ activity in PC12 – cell-based, CRE-LacZ reporter, forskolin-stimulated, primary screen (AID 1146).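 Also: PC12 cells with 6xCRE LacZ reporter stimulated by forskolin 10 µM; beta-galactosidase reporter signal reflecting CREB driven transcription.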 To be noted: luminescence, 4.5 h, higher = more signal, called active from +8 up or from −8 down.
Experiment [5] has as its target Streptavidin (Streptomyces avidinii) (UniProt P22629). As to the kind of experiment: compounds binding control protein streptavidin – biophysical, small-molecule microarray, 635/667 nm fluorescence, artefact control for SMM compound annotation, primary screen (AID 1147).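 Also: signal reflects streptavidin binding to arrayed compounds as a control protein.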 To be noted: higher = more signal.
A short description of experiment [6]: probe aInhba binding on compound microarray – biochemical, small-molecule microarray, 635/667 nm fluorescence, primary screen (AID 1148).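 Also: score merges 667nm spot fluorescence with signal-to-noise for antibody binding to printed compounds.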 As to conditions: higher = more signal.
Experiment [7] concerns the target Torsin-1A (Homo sapiens) (UniProt O14656). Nature of the experiment: TOR1A wild-type binding on microarray – cell lysate, small-molecule microarray, lysate, 635/667 nm, primary screen (AID 1149). To be noted: COS7 hTOR1A-WT lysate, 635 nm fluorescence, higher = more signal.
The target is the same in experiment [8]. As to the kind of experiment: torsin A mutant lysate binding on microarrays – cell lysate, small-molecule microarray, COS7 lysate, 635/667 nm fluorescence, primary screen (AID 1150).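 Also: score pools 667 nm emission and signal to noise measuring lysate protein binding.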 To be noted: COS7 hTOR1A mutant lysate, 635 nm fluorescence, higher = more signal.
The subject of experiment [9] is Sonic hedgehog protein (Shh). Nature of the experiment: Sonic hedgehog microarray binding compounds – biochemical, small-molecule microarray, 635/667 nm fluorescence, primary screen (AID 1151).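 Also: Shh protein binding to compounds spotted on small-molecule microarray slides; score combines spot fluorescence intensity with signal-to-noise across triplicate slides.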 As to conditions: 635 nm fluorescence, higher = more signal.
Experiment [10] is described as follows: optical density shifts of acrAB sulA E. coli – strain DRC41, OD650, 48 h, E. coli filamentation inducer project, primary screen (AID 1152).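 Also: E. coli MC1000 strain DRC41 lacking acrAB efflux pump and sulA.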 As to conditions: higher = more signal, called active from +8 up or from −8 down.
A short description of experiment [11]: probe aLefty1 binding on compound microarray – biochemical, small-molecule microarray, 635/667 nm fluorescence, primary screen (AID 1153).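 Also: score merges spot fluorescence with signal-to-noise ratio from the scanned slide images.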 To be noted: higher = more signal.
Experiment [12] is described as follows: plasmodial surface anion channel blockers, osmotic lysis – cell-based, P. falciparum Indochina, OD700, 1 h, primary screen (AID 1154). As to conditions: P. falciparum Indochina infected RBC osmotic lysis, higher = more signal, called active from +8 up or from −8 down.
Experiment [13] is described as follows: plasmodial surface anion channel blockers, osmotic lysis – cell-based, P. falciparum Indochina, OD700, 2 h, primary screen (AID 1155).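 Also: lysis reports solute entry through the parasite surface anion channel PSAC.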 To be noted: P. falciparum Indochina infected erythrocytes, higher = more signal, called active from +8 up or from −8 down.
Experiment [14] in a line: changes in parasitized red cell lysis, either direction – P. falciparum Indochina, OD700, 3 h, PSAC antagonist project, primary screen (AID 1156). To be noted: P. falciparum-infected erythrocytes, osmotic lysis, higher = more signal, called active from +8 up or from −8 down.
Experiment [15] is described as follows: plasmodial surface anion channel blockers, osmotic lysis – cell-based, P. falciparum Indochina, OD700, 18 h, primary screen (AID 1157). As to conditions: P. falciparum Indochina infected erythrocytes, osmotic lysis OD700, 18 h; higher = more signal, called active from +8 up or from −8 down.
Experiment [16] is described as follows: S6 kinase pathway phospho-S6 level changes – cell-based, A549, cytoblot, luminescence, serum-stimulated, primary screen (AID 1158).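 Also: serum-stimulated A549 lung adenocarcinoma cells; signal is phosphorylated S6 detected by cytoblot immunostaining with HRP secondary.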 To be noted: 5 h, higher = more signal.
The target in experiment [17] is NADPH oxidase 2 (Homo sapiens) (UniProt P04839). As to the kind of experiment: compounds shifting NOX2 Amplex Red fluorescence – cell-based, HEK293-NOX2, PMA-stimulated, NOX inhibitor project, primary screen (AID 1159). Also: test concentration not given here. To be noted: 45 min, higher = more signal, called active from +8 up or from −8 down.
Experiment [18] deals with NADPH oxidase 4 (Homo sapiens) (UniProt Q9NPH5). Nature of the experiment: compounds shifting NOX4 Amplex Red fluorescence – cell-based, HEK293-NOX4, tetracycline-induced, NOX inhibitor project, primary screen (AID 1160). To be noted: HEK293-NOX4, Amplex Red H2O2 fluorescence, 45 min; higher = more signal, called active from +8 up or from −8 down.
The target in experiment [19] is NADPH oxidase 5 (Homo sapiens) (UniProt Q96PH1). As to the kind of experiment: compounds shifting NOX5 Amplex Red fluorescence – cell-based, HEK293-NOX5, NOX inhibitor project, primary screen (AID 1161). To be noted: HEK293-NOX5, ionomycin, 45 min, higher = more signal.

SMILES strings stand for the structures. Activity calls are given as the source filed them.

Sequence of Streptavidin (Streptomyces avidinii) (P22629 whole entry, looked up): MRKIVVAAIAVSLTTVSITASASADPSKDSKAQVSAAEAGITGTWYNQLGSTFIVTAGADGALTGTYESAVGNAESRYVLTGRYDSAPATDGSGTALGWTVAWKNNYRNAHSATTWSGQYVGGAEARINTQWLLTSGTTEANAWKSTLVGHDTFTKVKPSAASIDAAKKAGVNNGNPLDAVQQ
Sequence of NADPH oxidase 5 (Homo sapiens) (Q96PH1 whole entry, looked up): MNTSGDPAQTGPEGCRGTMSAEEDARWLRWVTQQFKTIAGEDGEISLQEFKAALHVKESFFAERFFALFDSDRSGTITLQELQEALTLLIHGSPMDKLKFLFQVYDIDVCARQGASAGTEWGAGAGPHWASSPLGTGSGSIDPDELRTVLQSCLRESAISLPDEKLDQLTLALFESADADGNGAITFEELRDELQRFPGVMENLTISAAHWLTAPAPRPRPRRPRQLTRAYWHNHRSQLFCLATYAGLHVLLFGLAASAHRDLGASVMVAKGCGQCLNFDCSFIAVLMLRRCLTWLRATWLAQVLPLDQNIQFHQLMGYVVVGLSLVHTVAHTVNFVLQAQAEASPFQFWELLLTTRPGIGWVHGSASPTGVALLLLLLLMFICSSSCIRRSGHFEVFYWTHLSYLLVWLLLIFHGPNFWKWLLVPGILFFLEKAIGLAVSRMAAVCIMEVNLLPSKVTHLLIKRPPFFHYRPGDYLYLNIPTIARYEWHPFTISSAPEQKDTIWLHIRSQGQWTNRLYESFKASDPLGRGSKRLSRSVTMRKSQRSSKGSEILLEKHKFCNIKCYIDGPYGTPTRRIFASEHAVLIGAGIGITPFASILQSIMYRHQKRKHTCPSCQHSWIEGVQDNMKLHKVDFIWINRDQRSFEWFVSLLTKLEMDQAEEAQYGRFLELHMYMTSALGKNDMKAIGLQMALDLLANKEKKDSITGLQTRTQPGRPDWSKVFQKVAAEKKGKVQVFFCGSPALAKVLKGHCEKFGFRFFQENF
Sequence of Torsin-1A (Homo sapiens) (O14656 whole entry, looked up): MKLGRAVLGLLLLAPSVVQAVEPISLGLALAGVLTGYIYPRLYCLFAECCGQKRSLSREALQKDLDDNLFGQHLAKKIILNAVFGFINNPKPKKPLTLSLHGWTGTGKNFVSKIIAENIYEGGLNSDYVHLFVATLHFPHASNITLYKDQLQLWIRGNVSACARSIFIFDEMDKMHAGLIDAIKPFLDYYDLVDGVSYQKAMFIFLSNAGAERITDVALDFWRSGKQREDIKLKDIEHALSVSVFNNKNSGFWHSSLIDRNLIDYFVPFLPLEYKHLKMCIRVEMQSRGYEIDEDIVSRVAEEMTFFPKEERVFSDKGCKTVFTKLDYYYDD
Sequence of NADPH oxidase 4 (Homo sapiens) (Q9NPH5 whole entry, looked up): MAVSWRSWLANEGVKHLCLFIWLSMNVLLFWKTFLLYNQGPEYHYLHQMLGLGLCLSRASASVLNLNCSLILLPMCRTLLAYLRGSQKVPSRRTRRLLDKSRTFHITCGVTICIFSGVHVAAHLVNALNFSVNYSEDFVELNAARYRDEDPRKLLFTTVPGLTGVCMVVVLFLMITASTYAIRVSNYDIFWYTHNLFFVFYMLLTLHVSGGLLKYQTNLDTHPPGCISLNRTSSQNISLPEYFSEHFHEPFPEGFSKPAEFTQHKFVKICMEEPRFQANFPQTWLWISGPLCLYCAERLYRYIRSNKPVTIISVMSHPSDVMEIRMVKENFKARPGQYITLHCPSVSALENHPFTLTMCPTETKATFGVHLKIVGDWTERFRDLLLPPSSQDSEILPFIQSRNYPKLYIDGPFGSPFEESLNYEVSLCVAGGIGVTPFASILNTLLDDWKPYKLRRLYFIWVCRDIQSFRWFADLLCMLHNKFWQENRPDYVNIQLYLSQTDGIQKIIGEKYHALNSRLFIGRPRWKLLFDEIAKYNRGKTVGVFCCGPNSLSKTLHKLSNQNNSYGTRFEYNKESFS
Sequence of NADPH oxidase 2 (Homo sapiens) (P04839 whole entry, looked up): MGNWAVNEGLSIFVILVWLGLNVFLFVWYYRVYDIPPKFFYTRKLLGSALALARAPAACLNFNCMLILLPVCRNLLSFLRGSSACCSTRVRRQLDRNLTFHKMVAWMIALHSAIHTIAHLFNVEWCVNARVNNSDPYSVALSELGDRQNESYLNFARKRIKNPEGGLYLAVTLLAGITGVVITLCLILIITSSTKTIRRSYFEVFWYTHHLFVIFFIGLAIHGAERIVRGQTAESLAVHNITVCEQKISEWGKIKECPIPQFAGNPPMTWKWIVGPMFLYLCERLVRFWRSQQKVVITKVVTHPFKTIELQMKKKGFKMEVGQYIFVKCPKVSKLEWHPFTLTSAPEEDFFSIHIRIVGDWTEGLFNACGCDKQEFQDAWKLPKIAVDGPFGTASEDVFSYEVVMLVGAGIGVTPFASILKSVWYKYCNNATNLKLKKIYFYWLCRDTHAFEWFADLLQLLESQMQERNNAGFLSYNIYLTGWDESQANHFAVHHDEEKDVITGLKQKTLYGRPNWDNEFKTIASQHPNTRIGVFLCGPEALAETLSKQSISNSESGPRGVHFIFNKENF

With `CCC(=O)[C@]12O[C@@]3([C@@H]4C(=O)OCC[C@@H]41)N(Cc1ccccc1)C(C)=C(C(=O)OC)[C@@H](c1ccccc1)N3C2=O`, the composite z-score in experiment [1] was -0.183; in [5] it was -0.444; in [6], -0.0448; in experiment [7], -0.453; in experiment [8], -0.296; in experiment [9], 1.16. The compound also registered a composite z-score in experiment [11] of -0.243. The z-score is -0.596 (inactive) in experiment [2]; 1.01 (inactive) in experiment [3]; -1.32 (inactive) in experiment [4]; 0.57 (inactive) in experiment [10]; 0.34 (inactive) in experiment [12]; -1.22 (inactive) in [13]. In addition, the z-score in experiment [14] was 0.573 (inactive); in experiment [15], -1.74 (inactive); in experiment [16], 0.21; in experiment [17] it was 1.2 (inactive); in [18], 0.785 (inactive); in [19] it was 0.538.
Turning to `COc1cccc([C@H]2N[C@H](C(=O)O)CC[C@@H]2C)c1`, the composite z-score in [1] is 0.04; in [5], 0.158; in [6] it was -0.111; in [7], 0.386; in experiment [8] it was 0.403; in [9], -0.0276. This compound showed a composite z-score in [11] of -0.23. Also, the z-score was -3.79 (inactive) in experiment [2]; -0.167 (inactive) in experiment [3]; -1.61 (inactive) in [4]; 0.669 (inactive) in experiment [10]; 1.09 (inactive) in [12]; 0.0208 (inactive) in [13]. Besides, the z-score in experiment [14] is 0.269 (inactive); in experiment [15] it was -1.06 (inactive); in experiment [16], 3.05; in experiment [17], 0.0263 (inactive); in experiment [18], -0.557 (inactive); in experiment [19], 0.125.
On to `C=CCC(OC(C)=O)[C@@H]1[C@@H](N(Cc2cc3ccccc3o2)C(=O)c2ccc(C)cc2)c2cc(OCCCO)ccc2N1C(=O)c1ccc2ccccc2n1` (stereo partly specified), for which the composite z-score in experiment [1] was -0.0502; in experiment [5], 0.184; in experiment [6], -0.0266; in [7], 0.369; in [8], -0.368; in experiment [9], 0.609. Further, the composite z-score in experiment [11] is -0.007. Further, the z-score in experiment [2] is -0.17 (inactive); in [3], 5.44 (inactive); in experiment [4] it was -0.273 (inactive); in experiment [10] it was 3.08 (inactive); in experiment [12] it was 0.834 (inactive); in [13] it was 0.345 (inactive). Moreover, the z-score in [14] is -0.629 (inactive); in experiment [15], 0.432 (inactive); in experiment [16], 0.469; in experiment [17], 0.12 (inactive); in experiment [18], 0.589 (inactive); in [19], 1.51.
Take `COc1cc2c(cc1OC)CN(C(=O)[C@@H]1[C@H]3C(=O)O[C@H](c4ccccc4)[C@H](c4ccccc4)N3[C@H](c3ccccc3OCCO)[C@@]13C(=O)Nc1ccccc13)CC2`: the composite z-score in experiment [1] was 0.406; in [5] it was 0.0797; in experiment [6], 0.387; in [7] it was 0.497; in experiment [8], 0.701; in experiment [9], 0.554. For the same compound, the composite z-score in experiment [11] is 0.551. For the same compound, the z-score in [2] was -2.96 (inactive); in experiment [3], 0.769 (inactive); in [4], -1.31 (inactive); in experiment [10], 1.47 (inactive); in [12] it was 8.6 (active); in [13], 3.56 (inactive). Also, the z-score is -0.0442 (inactive) in experiment [14]; 2.22 (inactive) in experiment [15]; 0.206 in [16]; 1.67 (inactive) in experiment [17]; 1.02 (inactive) in [18]; 0.901 in experiment [19].
